Results taken from PubChem BioAssay AID626 (Vanderbilt High Throughput Screening Facility, 2007).
The campaign covered roughly 64,000 compounds. About 1,900 (3%) were called active. The list comes from a sample in which actives are over-represented; it also holds similar structures and randomly drawn compounds. Values without a mark were called inactive.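 How the source made its calls: active means fluorescence rise, raw or as B-score row- and column-corrected plate score, outside the 99.7% band of its plate's samples, either direction; inactive means the rest.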

system: Muscarinic acetylcholine receptor M1; test: direct activation of M1 receptor calcium signal – CHO-M1 cells, Fluo-4 calcium, agonist mode, primary screen (AID 626); settings: Fluo-4 calcium fluorescence, at 10 µM, active compounds read high

Row | SMILES | B-score
1 | O=C(c1ccccc1)N1CCN(C(=O)N2CCCCC2)CC1 | -0.157
2 | CCOc1ccc(NC(=O)Nc2cc(C)on2)cc1 | -2.11
3 | c1ccc(Cc2nn3c(Cn4cnc5ccccc54)nnc3s2)cc1 | 0.391
4 | CN1CCN(CC(=O)Nc2sc3c(c2C#N)CCC(C(C)(C)C)C3)CC1 (stereo unspecified) | -0.211
5 | CCn1c(Cc2ccccc2)nnc1SCC(=O)Nc1ccccc1 | -0.0339
6 | O=C(c1ccccc1)c1cccn1CC(=O)N1CCN(c2ccc(F)cc2)CC1 | -0.56
7 | COc1ccc(-c2nn(-c3ccccc3)cc2C(=O)Nc2nc(CC(C)=O)ns2)cc1 | 0.649
8 | COC(=O)c1ccc(NC(=O)c2ccco2)cc1 | -0.218
9 | O=C(Nc1c(-c2ccccc2)nc2c(Br)cc(Br)cn12)c1ccco1 | 1.35
10 | Cc1ccc(Cn2ccc(NC(=O)c3cc(C(C)C)on3)n2)cc1 | -1.01
11 | Cc1cccn2c(=O)c3cc(C(=O)NCc4ccccn4)n(C)c3nc12 | -0.541
12 | Cc1ccnc(NC(=O)c2ccc(NC(=O)c3ccco3)cc2)c1 | 1.71
13 | CCOc1nc(-c2ccc(OC)cc2)ccc1-c1noc(-c2cc(OC)c(OC)c(OC)c2)n1 | 9.6 (active)
14 | CCOC(=O)N1CCN(C(=O)CSc2nnc(-c3c[nH]c4ccccc34)n2CCOC)CC1 | 0.791
15 | CS(=O)(=O)N(CC(=O)N1CCOCC1)c1ccc2c3c(cccc13)CC2 | 0.155
16 | COC(=O)c1ccc(CSc2nc3ccccc3c(=O)n2-c2cccc(OC)c2)o1 | 3.63 (active)
17 | CCOC(=O)Nc1ccccc1N1C(=O)c2ccccc2C1=O | -0.565
18 | COc1ccc2[nH]c(=O)c(CN(Cc3nnnn3CCc3ccccc3)CC3CCCO3)cc2c1 (stereo unspecified) | 0.197
19 | CCn1c(NCCc2ccc(OC)c(OC)c2)nc2c1c(=O)n(C)c(=O)n2C | 3.33 (active)
20 | Fc1ccc2[nH]c3c(N4CCN(Cc5ccc6c(c5)OCO6)CC4)ncnc3c2c1 | 6.32
21 | CCOC(=O)c1cc(-c2ccc(Cl)s2)nc2c1c(C)nn2C | 0.0112
22 | CCOC(=O)C1CCN(C(=O)C2CCN(S(=O)(=O)c3c(C)noc3C)CC2)CC1 | -0.00598
23 | Cc1ccc(-n2ncc3c(N4CCN(c5ccc(F)cc5)CC4)ncnc32)c(C)c1 | -0.824
24 | COc1ccc(S(=O)(=O)N2CCCCC2)cc1Br | -0.037

Row | SMILES | B-score
25 | CCOc1ccc(NC(=O)N2CCN(CC)CC2)cc1 | -1.38
26 | CCC(C)(C)n1nnnc1C(c1cccs1)N1CCN(Cc2ccccc2)CC1 (stereo unspecified) | 0.516
27 | O=C(Nc1ccc(F)cc1)c1cccnc1N1CCOCC1 | 0.0065
28 | COc1ccccc1N1CCN(C(=O)c2c(-c3c(Cl)cccc3Cl)noc2C)CC1 | 4.97 (active)
29 | N#CC1=C(N)C(C#N)(C#N)[C@H](c2ccsc2)[C@H]2COCC=C12 | 3.35 (active)
30 | COC(=O)c1ccccc1NC(=O)c1cncc(Br)c1 | 0.529
31 | CN1C(C)(C)CC(NC(=O)CCC(=O)NC2CC(C)(C)N(C)C(C)(C)C2)CC1(C)C | -0.271
32 | CSc1ccc(Cl)c(C(=O)OCC(=O)N2CC(C)OC(C)C2)c1 (stereo unspecified) | -0.691
33 | CCC(=O)Nc1ccc(C(=O)Nc2ccc3c(c2)C(=O)N(CC2CCCO2)C3=O)cc1 (stereo unspecified) | 0.81
34 | CCOC(=O)N1CCN(Cc2oc(CO)cc(=O)c2O)CC1 | 0.262
35 | Nc1ccc(SCCN2C(=O)c3ccccc3C2=O)cc1 | 13.8 (active)
36 | CCOc1cc(NC(=O)c2ccco2)c(OCC)cc1NC(=O)COc1ccccc1 | 0.0561
37 | O=C(c1ccc(=O)[nH]c1)N(Cc1ccco1)C1(C(=O)NC2CCCCC2)CCCCC1 | 0.118
38 | O=C(Nc1ccon1)c1cccc(Cl)c1 | -0.792
39 | O=C(c1ccco1)N(Cc1nc2ccccc2c(=O)[nH]1)C1CCCC1 | 1.19
40 | O=C1c2ccccc2C(Nc2ccc3c(c2)OCCO3)N1Cc1ccco1 (stereo unspecified) | 0.847
41 | Cc1ccc(C(=O)COc2cccc(NC(=O)c3ccco3)c2)cc1 | 1.03 (active)
42 | Cc1ccc(N2CCN(S(=O)(=O)c3ccc(F)cc3)CC2)c(C)c1 | 1.76
43 | CN1CCCC(OC(=O)COc2ccc(Br)cc2)C1 (stereo unspecified) | 2.29
44 | O=C1CC(c2ccccc2)CC(O)=C1C=NCCN1CCOCC1 (stereo unspecified) | -1.61
45 | CCOC(=O)c1ccc(NC(=O)Cn2nnc(-c3ccc(C)cc3)n2)cc1 | -0.837
46 | O=C(CN1C(=O)COc2ccccc21)Nc1ccc(F)cc1 | 0.887
47 | COc1ccccc1NC(=O)C1=C(C)NC2=C(C(=O)CCC2)C1c1ccc(C)o1 (stereo unspecified) | -0.692
48 | CCOc1ccc(NC(=O)N2CC=C(n3c(=O)[nH]c4ccccc43)CC2)cc1 | 3.49 (active)

Row | SMILES | B-score
49 | COCCn1c(CN(Cc2ccccc2)Cc2ccccc2)nc2c1c(=O)n(C)c(=O)n2C | 0.66
50 | CCOC(=O)c1sc(NC(=O)C(CC)Sc2nccn2C)nc1C (stereo unspecified) | 0.459
51 | O=C(NCc1ccccn1)c1cc2ccccc2oc1=O | -0.243
52 | CCOC(=O)C1CCCN(C(=O)c2ccc(CS(=O)(=O)c3ccc(Br)cc3)o2)C1 (stereo unspecified) | -2.11 (active)
53 | COc1ccc2c(c1)C=CC1(O2)N(CCO)c2ccccc2C1(C)C (stereo unspecified) | 0.737
54 | CN1CCN(S(=O)(=O)c2ccc(NC(=O)c3ccco3)cc2)CC1 | 0.741
55 | Cc1noc(C)c1C(=O)OCC(=O)/C=C1\N(C)c2ccccc2C1(C)C | -1.21
56 | CC1CCCC(C)N1CCCNC(=O)c1cc2c(=O)n(C)c3ccccc3c2n1C (stereo unspecified) | 0.176
57 | Cn1c(C(=O)NCCc2ccsc2)cc2c(=O)n(C)c3ccccc3c21 | 3.97 (active)
58 | O=S(=O)(CCc1nc2ccccc2o1)c1ccc(Cl)cc1 | 0.134
59 | COC(=O)c1ccccc1NC(=O)CN(Cc1ccccc1)S(C)(=O)=O | 0.117
60 | O=C(NCCN1CCOCC1)c1c(F)c(F)c(F)c(F)c1F | 0.102
61 | COc1ccc(NC(=O)C2CCCN(S(=O)(=O)c3cccc4cccnc34)C2)cc1OC (stereo unspecified) | 4.34 (active)
62 | CC(=O)c1c(C)c[nH]c1C | 0.323
63 | O=C(c1cc(-c2cccs2)on1)N1CCCCC1 | 1.09
64 | O=C(Nc1cc(N2CCOCC2)ncn1)NC1(C(F)(F)F)Oc2ccc(Cl)cc2O1 (stereo unspecified) | 0.249
65 | COc1ncnc2c1N=C1CC(C)(C)CC(N)=C1S2 | 39.7 (active)
66 | CCOc1ccc2[nH]c(=O)c(CN(Cc3nnnn3Cc3ccccc3)CC3CCCO3)cc2c1 (stereo unspecified) | 3.01 (active)
67 | O=C(NCCSc1ccccc1)c1ccco1 | 0.47
68 | CCCC(=O)NC(C)C(c1cccs1)N1CCN(c2ccccc2)CC1 (stereo unspecified) | -0.223
69 | Cn1c(SCC(=O)c2cccs2)nnc1-c1ccco1 | -0.304
70 | O=S1(=O)CC(NCc2ccccc2)C(Nc2ccc(Cl)cc2)C1 (stereo unspecified) | -0.0591
71 | c1cnc(NC2C3CC4CC(C3)CC2C4)nc1 (stereo unspecified) | 2.24
72 | Cc1ccc(S(=O)(=O)NCc2csc(C)n2)c(C)c1 | -0.841

Row | SMILES | B-score
73 | Cc1ccc(SCCN2C(=O)NC(C)(C)C2=O)cc1 | 0.397
74 | O=C(Nc1ccccc1C(=O)N1CCOCC1)C1CCC(=O)N1C1CCCC1 (stereo unspecified) | 0.307
75 | CCC(C(=O)NC1CCCC1)N(C(=O)c1snc(C(N)=O)c1N)c1ccc2c(c1)OCCO2 (stereo unspecified) | -0.647
76 | CCOc1ccc(Nc2oc(Cc3ccccc3)nc2C#N)cc1 | 0.194
77 | COc1ccc(-c2c3c(=O)n(C)c(=O)n(C)c3cn2NC(C)=O)cc1 | 0.218
78 | O=C(Nc1ccccc1N1CCCCC1)c1cccc(F)c1 | 0.341
79 | O=C(NCCN1C(=O)C2C3C=CC(C3)C2C1=O)Nc1ccccn1 (stereo unspecified) | 0.114
80 | Nc1nnc(SCCN2C(=O)c3ccccc3S2(=O)=O)s1 | 1.12
81 | COc1ccc(C(=O)N(Cc2ccc(N(C)C)cc2)C2CCS(=O)(=O)C2)cc1 (stereo unspecified) | 0.609
82 | O=C(CC1NCCNC1=O)Nc1ccc(Oc2ccccc2)cc1 (stereo unspecified) | 1.02
83 | CN(C)S(=O)(=O)c1cccc(C(=O)Nc2cccnc2)c1 | 0.0444
84 | N#C/C=C\Oc1ccc(Cl)cc1N | 0.000464
85 | CCOc1ccc2[nH]c(=O)c(CN(Cc3nnnn3CCc3ccccc3)CC3CCCO3)cc2c1 (stereo unspecified) | 1.96
86 | C/C(Cl)=C\Cn1c(Nc2cccc(C)c2)nc2c1c(=O)n(C)c(=O)n2C | 0.177
87 | CCCN1CC=C2C(C#N)=C(N)C(C#N)(C#N)C(c3cc(OC)ccc3OC)C2C1 (stereo unspecified) | 47 (active)
88 | O=C(NCc1ccccn1)c1ccc2nc(-c3ccco3)c(-c3ccco3)nc2c1 | 3.06 (active)
89 | COc1ccc(Nc2oc(-c3ccccc3Cl)nc2C#N)cc1 | 37.2 (active)
90 | COc1ccc(C2C(C(=O)N3CCN(c4ccc(OC)cc4)CC3)c3ccccc3C(=O)N2C)cc1 (stereo unspecified) | 4.34 (active)
91 | O=C(OCCO)c1cc(Cl)c(C(=O)OCCO)cc1Cl | 0.283
92 | O=C(c1cccs1)N1CCN(Cc2ccc3c(c2)OCO3)CC1 | 0.609
93 | CCOC(=O)CNC(=O)CN1C(=O)CCSc2ccccc21 | -0.158
94 | CCOC(=O)C1=C(C)NC(C)=C(C(=O)OCC)C1c1ccccn1 | -0.0841
95 | O=C(c1ccccc1)c1ccc(OC(=O)N2CCCC2)cc1 | -2.34 (active)
96 | COc1ccccc1N1CCN(C(=O)c2cc(-c3ccc(Cl)c(Cl)c3)on2)CC1 | -0.0802
